According to PubChem BioAssay:
Active and inactive are the calls of the source. Unless noted, no rule for the calls is given here.

Tests used:
[1] = anti-His antibody binders, primary screen, artefact control for SMM control protein annotation, biochemical, small-molecule microarray, 635 nm fluorescence (AID 1128); conditions: anti-His Alexa647 antibody binding, higher = more signal;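 also: score merges feature fluorescence with signal-to-noise for each printed compound spot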
[2] = system: Human papillomavirus type 1a E7 protein (residues 1-88); experiment: HPV1a E7 small-molecule binders, primary screen, biochemical, small-molecule microarray, residues 1-88, 635 nm (AID 1129); conditions: small-molecule microarray binding, fluorescence 635 nm; higher = more signal
[3] = target: Focal adhesion kinase 1 (Homo sapiens) (UniProt Q05397); experiment: small-molecule microarray binders of FAK, primary screen, biochemical, 635/667 nm fluorescence, BSA, DTT (AID 1130); conditions: PTK2 binding, 635 nm fluorescence, higher = more signal;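 also: composite of spot emission at 667 nm and signal to noise over triplicate slides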
[4] = system: Fibrinogen (Alexa647-labelled); experiment: fibrinogen binders on compound microarrays, profiling panel, artefact control for SMM control-protein annotation, biochemical, small-molecule microarray, 635/667 nm fluorescence (AID 1131); conditions: fibrinogen-A647 binding fluorescence, higher = more signal;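 also: z-score merges 667 nm fluorescence with per-spot signal-to-noise over triplicate slides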
[5] = target: Follistatin (Homo sapiens) (UniProt P19883); experiment: follistatin binders on small-molecule microarrays, primary screen, biochemical, small-molecule microarray, 635/667 nm fluorescence (AID 1132); conditions: FST binding, 635 nm fluorescence, higher = more signal
[6] = target: Fibroblast growth factor 2 (Homo sapiens) (UniProt P09038); experiment: FGF2 binders on small-molecule microarrays, primary screen, biochemical, small-molecule microarray, 635/667 nm fluorescence (AID 1133); conditions: small-molecule microarray binding, FGF2, fluorescence 635/667; higher = more signal
[7] = mitochondrial membrane potential change in A549 cells, profiling panel, cell-based, JC-1 fluorescence, basal, 24 h, 100 nL (AID 1138); conditions: higher = more signal;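 also: A549 lung adenocarcinoma cells under basal conditions with no added stimulus; test concentration not given here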
[8] = system: Lefty1; experiment: Lefty1 binders on small-molecule microarrays, primary screen, biochemical, small-molecule microarray, 635/667 nm fluorescence (AID 1139); conditions: small-molecule microarray binding, fluorescence 635/667; higher = more signal
[9] = system: wheat germ agglutinin (Triticum aestivum), Alexa647-labelled; experiment: wheat germ agglutinin binders on compound microarrays, profiling panel, artefact control for SMM control-protein annotation, biochemical, small-molecule microarray, 635/667 nm fluorescence (AID 1140); conditions: WGA-A647 binding, 635 nm fluorescence, higher = more signal;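 also: score merges 667 nm feature emission with signal to noise over triplicate slides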
[10] = target: Luciferin 4-monooxygenase (Photinus pyralis) (UniProt P08659); experiment: firefly luciferase enzyme inhibitors, primary screen, biochemical, luminescence, purified enzyme, 2006 set (AID 1141); conditions: SteadyGlo luminescence, 30 min, higher = more signal, called active from +8 up or from −8 down;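 also: cell-free assay with purified firefly luciferase at 100 ng per well in PBS; test concentration not given here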
[11] = system: Wnt5a (protein binding on small-molecule microarray); experiment: Wnt5a binders on small-molecule microarray, primary screen, biophysical, 635/667 nm fluorescence (AID 1142); conditions: 635 nm fluorescence, higher = more signal;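 also: fluorescence read at 667 nm with signal to noise per printed feature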
[12] = cell viability in Huh7 cells, primary screen, cytotoxicity control for HCV replication inhibitor project, CellTiter-Glo luminescence, basal, 48 h (AID 1143); conditions: Huh7 HCV replicon, higher = more signal, called active from +8 up or from −8 down;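 also: Huh7 hepatoma cells carrying a hepatitis C replication reporter with no stimulus; test concentration not given here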
[13] = P. aeruginosa biofilm formation inhibitors, primary screen, PAO1 strain, BacTiter-Glo luminescence, LB-PBS (AID 1144); conditions: 12 h, higher = more signal
[14] = CREB reporter modulators without forskolin, primary screen, cell-based, PC12, CRE-LacZ reporter, unstimulated (AID 1145); conditions: no forskolin, luminescence, 4.5 h, higher = more signal, called active from +8 up or from −8 down
[15] = CREB reporter modulators under forskolin, primary screen, cell-based, PC12, CRE-LacZ reporter, forskolin-stimulated (AID 1146); conditions: luminescence, 4.5 h, higher = more signal, called active from +8 up or from −8 down;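 also: PC12 cells with 6xCRE LacZ reporter stimulated by forskolin 10 µM; beta-galactosidase reporter signal reflecting CREB driven transcription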
[16] = target: Streptavidin (Streptomyces avidinii) (UniProt P22629); experiment: streptavidin binders on small-molecule microarray, primary screen, artefact control for SMM compound annotation, biophysical, 635/667 nm fluorescence (AID 1147); conditions: streptavidin binding, higher = more signal;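 also: signal reflects streptavidin binding to arrayed compounds as a control protein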
[17] = small-molecule binders of probe aInhba, primary screen, biochemical, small-molecule microarray, 635/667 nm fluorescence (AID 1148); conditions: higher = more signal;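 also: score merges 667nm spot fluorescence with signal-to-noise for antibody binding to printed compounds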
[18] = target: Torsin-1A (Homo sapiens) (UniProt O14656); experiment: torsin A binders from cell lysate, primary screen, small-molecule microarray, wild-type, 635/667 nm (AID 1149); conditions: COS7 hTOR1A-WT lysate, 635 nm fluorescence, higher = more signal
[19] = target: Torsin-1A (Homo sapiens) (UniProt O14656); experiment: small-molecule binders of mutant TOR1A in lysate, primary screen, cell lysate, small-molecule microarray, COS7 lysate, 635/667 nm fluorescence (AID 1150); conditions: COS7 hTOR1A mutant lysate, 635 nm fluorescence, higher = more signal;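 also: score pools 667 nm emission and signal to noise measuring lysate protein binding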
[20] = system: Sonic hedgehog protein (Shh); experiment: small-molecule binders of Shh protein, primary screen, biochemical, small-molecule microarray, 635/667 nm fluorescence (AID 1151); conditions: small-molecule microarray binding, 635 nm fluorescence; higher = more signal;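 also: Shh protein binding to compounds spotted on small-molecule microarray slides; score combines spot fluorescence intensity with signal-to-noise across triplicate slides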

Follistatin (Homo sapiens), sequence (P19883 whole entry, looked up): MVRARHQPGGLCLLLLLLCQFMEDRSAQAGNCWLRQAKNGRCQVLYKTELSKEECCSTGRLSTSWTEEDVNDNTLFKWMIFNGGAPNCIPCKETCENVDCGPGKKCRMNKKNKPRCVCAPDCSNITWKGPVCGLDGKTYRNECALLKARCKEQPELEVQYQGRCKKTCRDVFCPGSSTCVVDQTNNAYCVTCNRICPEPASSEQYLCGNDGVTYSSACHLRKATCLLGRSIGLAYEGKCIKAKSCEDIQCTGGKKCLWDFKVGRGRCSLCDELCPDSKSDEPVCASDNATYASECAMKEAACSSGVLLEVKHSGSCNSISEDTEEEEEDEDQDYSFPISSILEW
Luciferin 4-monooxygenase (Photinus pyralis), sequence (P08659 whole entry, looked up): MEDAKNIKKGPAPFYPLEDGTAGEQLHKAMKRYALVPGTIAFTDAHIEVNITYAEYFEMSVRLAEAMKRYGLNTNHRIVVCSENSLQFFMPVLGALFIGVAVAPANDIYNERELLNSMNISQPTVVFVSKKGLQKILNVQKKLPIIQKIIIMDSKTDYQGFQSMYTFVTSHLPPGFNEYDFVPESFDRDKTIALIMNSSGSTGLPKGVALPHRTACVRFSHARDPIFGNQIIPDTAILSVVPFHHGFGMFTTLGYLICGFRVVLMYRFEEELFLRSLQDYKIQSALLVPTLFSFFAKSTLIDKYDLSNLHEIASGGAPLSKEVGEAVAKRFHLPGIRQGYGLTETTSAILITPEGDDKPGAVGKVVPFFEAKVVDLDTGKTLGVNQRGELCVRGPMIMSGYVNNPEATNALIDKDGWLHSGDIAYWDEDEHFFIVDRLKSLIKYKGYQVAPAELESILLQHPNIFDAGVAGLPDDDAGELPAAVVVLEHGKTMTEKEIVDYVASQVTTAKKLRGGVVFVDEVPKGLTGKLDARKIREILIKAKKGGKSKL
Fibroblast growth factor 2 (Homo sapiens), sequence (P09038 whole entry, looked up): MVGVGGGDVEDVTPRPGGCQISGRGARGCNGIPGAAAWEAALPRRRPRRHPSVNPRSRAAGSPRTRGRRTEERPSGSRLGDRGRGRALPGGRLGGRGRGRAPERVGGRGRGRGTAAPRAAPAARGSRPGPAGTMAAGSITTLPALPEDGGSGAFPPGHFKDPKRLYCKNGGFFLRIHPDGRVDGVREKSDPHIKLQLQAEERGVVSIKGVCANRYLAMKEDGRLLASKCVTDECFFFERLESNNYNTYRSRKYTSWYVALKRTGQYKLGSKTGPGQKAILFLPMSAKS
Torsin-1A (Homo sapiens), sequence (O14656 whole entry, looked up): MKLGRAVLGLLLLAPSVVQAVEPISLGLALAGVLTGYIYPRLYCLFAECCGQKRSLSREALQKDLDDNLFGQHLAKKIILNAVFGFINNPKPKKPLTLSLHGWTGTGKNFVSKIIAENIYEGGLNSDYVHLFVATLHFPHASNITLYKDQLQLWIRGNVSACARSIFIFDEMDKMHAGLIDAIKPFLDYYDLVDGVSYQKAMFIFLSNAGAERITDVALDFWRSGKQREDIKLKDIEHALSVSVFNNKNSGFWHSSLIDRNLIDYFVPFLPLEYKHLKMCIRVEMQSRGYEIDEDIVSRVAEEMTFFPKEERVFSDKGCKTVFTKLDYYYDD
Focal adhesion kinase 1 (Homo sapiens), sequence (Q05397 whole entry, looked up): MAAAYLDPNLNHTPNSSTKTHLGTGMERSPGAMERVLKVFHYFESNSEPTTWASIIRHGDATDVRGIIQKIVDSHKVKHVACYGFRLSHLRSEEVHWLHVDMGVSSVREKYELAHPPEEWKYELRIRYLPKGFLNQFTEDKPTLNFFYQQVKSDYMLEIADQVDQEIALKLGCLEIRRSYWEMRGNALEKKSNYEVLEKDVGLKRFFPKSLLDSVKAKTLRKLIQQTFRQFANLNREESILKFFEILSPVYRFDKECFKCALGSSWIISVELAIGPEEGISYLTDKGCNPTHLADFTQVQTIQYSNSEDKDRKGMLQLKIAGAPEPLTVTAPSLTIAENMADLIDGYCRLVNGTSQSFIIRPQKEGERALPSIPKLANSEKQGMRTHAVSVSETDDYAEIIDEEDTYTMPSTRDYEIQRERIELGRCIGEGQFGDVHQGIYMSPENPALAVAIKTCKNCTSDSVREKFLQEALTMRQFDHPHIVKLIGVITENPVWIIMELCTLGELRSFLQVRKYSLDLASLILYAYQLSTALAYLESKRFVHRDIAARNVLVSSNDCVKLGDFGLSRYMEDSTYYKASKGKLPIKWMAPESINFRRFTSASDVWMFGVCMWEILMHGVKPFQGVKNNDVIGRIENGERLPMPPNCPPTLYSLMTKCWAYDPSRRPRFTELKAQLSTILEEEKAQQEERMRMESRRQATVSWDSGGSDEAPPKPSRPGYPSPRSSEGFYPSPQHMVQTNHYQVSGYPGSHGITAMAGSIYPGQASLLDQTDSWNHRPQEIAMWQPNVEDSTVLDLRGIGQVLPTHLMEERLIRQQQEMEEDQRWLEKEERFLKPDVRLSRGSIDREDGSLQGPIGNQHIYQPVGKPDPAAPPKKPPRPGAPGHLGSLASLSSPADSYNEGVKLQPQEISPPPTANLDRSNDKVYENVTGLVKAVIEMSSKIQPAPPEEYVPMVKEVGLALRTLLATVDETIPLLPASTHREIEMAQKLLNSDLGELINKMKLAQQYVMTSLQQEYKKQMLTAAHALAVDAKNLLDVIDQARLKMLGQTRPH
Streptavidin (Streptomyces avidinii), sequence (P22629 whole entry, looked up): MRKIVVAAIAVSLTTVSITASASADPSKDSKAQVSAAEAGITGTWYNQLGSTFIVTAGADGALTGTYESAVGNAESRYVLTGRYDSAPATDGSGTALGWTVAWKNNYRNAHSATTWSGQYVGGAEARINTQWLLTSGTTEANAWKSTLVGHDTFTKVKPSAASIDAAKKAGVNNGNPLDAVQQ

Row | Compound | composite z-score [1] | composite z-score [2] | composite z-score [3] | composite z-score [4] | composite z-score [5] | composite z-score [6] | z-score [7] | composite z-score [8] | composite z-score [9] | z-score [10] | composite z-score [11] | z-score [12] | z-score [13] | z-score [14] | z-score [15] | composite z-score [16] | composite z-score [17] | composite z-score [18] | composite z-score [19] | composite z-score [20]
1 | COCCOC(=O)N1C(=O)[C@@]2(c3cc(C#CC4=CCCCC4)ccc31)[C@H](c1ccccc1OCCO)N1[C@H](c3ccccc3)[C@H](c3ccccc3)OC(=O)[C@H]1[C@@H]2C(=O)N1CCc2cc(OC)c(OC)cc2C1 | 0.891 | 1.2 | 0.204 | 0.764 | 1.28 | 0.917 | -0.682 | 0.555 | 0.441 | -1.97 (inactive) | 0.316 | -1.93 (inactive) | -0.455 (inactive) | 1.03 (inactive) | 0.904 (inactive) | -0.0953 | -0.305 | -0.148 | 0.536 | 1.79
2 | C=CC1c2cc(O)c(OC)cc2CCN1Cc1sc2ccccc2c1Cl (stereo not given) | 0.13 | 0.696 | -0.025 | 0.863 | 1.28 | -0.416 | -0.68 | 0.188 | 0.983 | -0.707 (inactive) | 0.252 | -3.81 (inactive) | 1.39 (inactive) | -0.114 (inactive) | 1.7 (inactive) | 1.57 | -0.295 | -0.425 | 0.257 | -0.0808
3 | O=C1O[C@@H](c2ccccc2)[C@@H](c2ccccc2)N2[C@@H](c3ccccc3OCCO)[C@]3(C(=O)Nc4ccc(C#CCCO)cc43)[C@@H](C(=O)N3CCN(c4ncccn4)CC3)[C@H]12 | 1.72 | 1.19 | 0.747 | 0.946 | 0.389 | -0.0344 | 0.679 | 0.081 | 0.65 | 0.27 (inactive) | 0.174 | -2.33 (inactive) | 0.608 (inactive) | 0.478 (inactive) | 2.99 (inactive) | 0.139 | -0.0448 | -0.566 | 0.224 | -0.105
4 | Cc1ccc(S[C@]2(C(=O)NC3CC3)CC(=O)N(Cc3ccccc3Cl)[C@@H]2c2ccc(CO)cc2I)cc1 | 2.99 | 1.05 | 1.31 | 0.811 | 1.45 | 1.67 | 0.677 | 0.101 | 0.277 | 0.352 (inactive) | 1.3 | -1.5 (inactive) | -0.637 (inactive) | 0.145 (inactive) | 1.13 (inactive) | 0.163 | 0.0471 | 0.765 | 1.01 | 1.67
5 | C=CCN1C(=O)[C@@]2(O[C@@H](CCn3cc([C@H](O)c4ccccc4)nn3)[C@H]([Si](C)(C)c3ccc(OC)cc3)[C@H]2C)c2ccccc21 | 0.351 | 1.14 | 0.287 | 0.371 | 1.18 | 0.761 | 0.493 | 1.2 | 0.875 | 0.586 (inactive) | 0.351 | -3.85 (inactive) | 0.0526 (inactive) | 3.9 (inactive) | -0.448 (inactive) | -0.0664 | 0.134 | -0.0628 | -0.168 | 1.7
6 | COC(=O)[C@@]1(Cc2ccccc2)[C@H]2c3cc(C(=O)N4CCCC4)n(Cc4ccsc4Br)c3C[C@H]2CN1C(=O)c1ccccc1 | 1.6 | 1.23 | 0.619 | 0.789 | 0.647 | -0.282 | 1.88 | -0.524 | 1.25 | 1.79 (inactive) | 0.38 | -3.12 (inactive) | 0.389 (inactive) | 0.201 (inactive) | -0.813 (inactive) | 1.21 | 0.407 | 0.147 | 0.894 | -1.01
7 | CCOC(=O)[C@@H]1[C@@H]2C(=O)N(CC)C(=O)[C@@H]2C[C@@H]1Sc1ccccc1 | 1.62 | 1.2 | 0.592 | 0.462 | 0.329 | 0.0435 | -1.24 | 0.307 | 0.402 | 1.4 (inactive) | 0.202 | 0.371 (inactive) | -0.868 (inactive) | 0.136 (inactive) | 1.04 (inactive) | 0.603 | 0.0357 | 0.592 | 0.975 | 0.209
8 | CC=CC(O)C1C=CC2C(=O)N(c3ccccc3)C(=O)C2N1Nc1ccccc1 (stereo not given) | 2.25 | 1.25 | 0.981 | 0.915 | 1.2 | 0.915 | 0.714 | 0.493 | 1.15 | -2.22 (inactive) | 0.859 | 0.973 (inactive) | -1.33 (inactive) | 0.0501 (inactive) | -0.741 (inactive) | 1 | 0.337 | 0.358 | 0.285 | 0.0322
9 | Cc1ccc(S[C@]2(C(=O)NC(C)C)CC(=O)N(C3Cc4ccccc4C3)[C@@H]2c2ccc(CO)cc2I)cc1 | -0.641 | -0.597 | -0.602 | -0.779 | -0.172 | 0.188 | 1.37 | -2.2 | -0.412 | 0.507 (inactive) | -0.511 | -1.83 (inactive) | -0.0878 (inactive) | 0.622 (inactive) | 1.28 (inactive) | -0.959 | -0.355 | -1.49 | -0.009 | -0.274
10 | NC(=O)NCC#Cc1ccc2c(c1)[C@]1(C(=O)N2)[C@H](C(=O)O)[C@H]2C(=O)O[C@H](c3ccccc3)[C@H](c3ccccc3)N2[C@@H]1c1ccccc1OCCO | 1.18 | 0.866 | 0.129 | 0.809 | 1.03 | 0.836 | 0.246 | 1.2 | 1.16 | -4.72 (inactive) | 0.697 | -1.95 (inactive) | -1.26 (inactive) | 0.0384 (inactive) | 0.143 (inactive) | 1.1 | 0.374 | 0.712 | 0.651 | 1.41
